# Data from publication PMC7862700, “An all-to-all approach to the identification of sequence-specific readers for epigenetic DNA modifications on cytosine”.
# Legend:
# Assay in all cases: DAPPL (digital affinity profiling via proximity ligation, sequencing); 10 mM Tris-HCl pH 7.5, 50 mM NaCl, 1 mM DTT, 4% glycerol, room temperature, 30 min; GST-TFs on glutathione beads, 16-mer random dsDNA library, 0.1% formaldehyde crosslink after washing; high values mean tight binding
# [1] = target: T1, FEV (Homo sapiens, UniProt Q99581 1-238); conditions: protein: recombinant; tags: N-terminal GST; dsDNA, one strand shown
# T1 sequence: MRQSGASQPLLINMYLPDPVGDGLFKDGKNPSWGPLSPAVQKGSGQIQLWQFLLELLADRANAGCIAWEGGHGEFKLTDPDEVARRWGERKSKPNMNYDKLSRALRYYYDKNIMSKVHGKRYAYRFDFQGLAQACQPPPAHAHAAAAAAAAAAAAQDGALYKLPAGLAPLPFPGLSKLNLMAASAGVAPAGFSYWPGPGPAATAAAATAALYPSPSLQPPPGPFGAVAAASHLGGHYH
# In short: (§1)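 Yeast served to express human transcription factors as GST fusions, which were then captured on glutathione beads and labelled with DNA barcodes. Pooled with a tag-only sample, they were incubated with 200 nmole of a 16-mer random double-stranded DNA library for 30 min at room temperature in Tris/NaCl/DTT/glycerol buffer, washed, crosslinked with 0.1% formaldehyde, ligated by proximity, amplified by PCR and sequenced. Dividing each hexamer's read frequency for a factor by its frequency for the tag-only sample gives the binding signal.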
# [2] = target: ETV5 (Homo sapiens, UniProt P41161 1-510); conditions: protein: recombinant; tags: N-terminal GST; dsDNA, one strand shown
# Sequence of ETV5 (P41161 whole entry): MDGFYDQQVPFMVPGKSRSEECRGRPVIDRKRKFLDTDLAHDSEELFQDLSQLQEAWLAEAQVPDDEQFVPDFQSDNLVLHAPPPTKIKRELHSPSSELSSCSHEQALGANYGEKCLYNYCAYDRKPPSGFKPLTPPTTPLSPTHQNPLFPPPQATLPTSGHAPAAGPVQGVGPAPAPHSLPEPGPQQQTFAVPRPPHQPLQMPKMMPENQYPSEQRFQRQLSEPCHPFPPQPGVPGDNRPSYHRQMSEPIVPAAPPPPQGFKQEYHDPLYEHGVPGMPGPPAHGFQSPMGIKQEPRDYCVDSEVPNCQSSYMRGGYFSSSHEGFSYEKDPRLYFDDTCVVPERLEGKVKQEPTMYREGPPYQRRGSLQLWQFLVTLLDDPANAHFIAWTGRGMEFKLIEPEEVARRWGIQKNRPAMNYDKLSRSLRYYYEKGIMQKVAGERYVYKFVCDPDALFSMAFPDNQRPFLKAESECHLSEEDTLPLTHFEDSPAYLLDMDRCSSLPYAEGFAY
# In short: as §1
# [3] = target: HSF1 (Homo sapiens, UniProt Q00613 1-529); conditions: protein: recombinant; tags: N-terminal GST; chain copies: 3; dsDNA, one strand shown
# Sequence of HSF1 (Q00613 whole entry): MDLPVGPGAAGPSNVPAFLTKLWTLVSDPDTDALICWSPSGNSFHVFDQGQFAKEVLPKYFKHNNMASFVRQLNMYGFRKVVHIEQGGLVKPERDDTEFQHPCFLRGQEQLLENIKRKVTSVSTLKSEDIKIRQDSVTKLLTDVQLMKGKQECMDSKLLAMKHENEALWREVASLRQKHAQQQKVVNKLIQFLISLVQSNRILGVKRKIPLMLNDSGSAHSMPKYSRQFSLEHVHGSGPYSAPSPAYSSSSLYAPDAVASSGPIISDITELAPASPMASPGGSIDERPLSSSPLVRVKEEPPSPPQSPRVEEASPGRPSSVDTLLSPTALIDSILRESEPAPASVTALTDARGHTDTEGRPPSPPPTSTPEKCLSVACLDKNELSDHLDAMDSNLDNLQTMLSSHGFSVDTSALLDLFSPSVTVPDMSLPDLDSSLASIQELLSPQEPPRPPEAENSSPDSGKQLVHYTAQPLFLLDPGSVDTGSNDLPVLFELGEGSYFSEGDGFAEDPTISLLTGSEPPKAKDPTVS
# In short: as §1
# [4] = target: T2, SPIC (Homo sapiens, UniProt Q8N5J4 1-248); conditions: protein: recombinant; tags: N-terminal GST; dsDNA, one strand shown
# T2 sequence: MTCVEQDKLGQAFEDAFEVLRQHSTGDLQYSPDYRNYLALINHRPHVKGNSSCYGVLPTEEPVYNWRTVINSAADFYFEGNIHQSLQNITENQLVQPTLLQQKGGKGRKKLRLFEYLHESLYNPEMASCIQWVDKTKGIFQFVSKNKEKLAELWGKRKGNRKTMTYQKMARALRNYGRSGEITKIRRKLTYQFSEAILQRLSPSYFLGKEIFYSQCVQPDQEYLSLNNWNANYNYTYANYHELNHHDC
# In short: as §1
# [5] = target: ELF4 (Homo sapiens, UniProt Q99607 1-663); conditions: protein: recombinant; tags: N-terminal GST; dsDNA, one strand shown
# Sequence of ELF4 (Q99607 whole entry): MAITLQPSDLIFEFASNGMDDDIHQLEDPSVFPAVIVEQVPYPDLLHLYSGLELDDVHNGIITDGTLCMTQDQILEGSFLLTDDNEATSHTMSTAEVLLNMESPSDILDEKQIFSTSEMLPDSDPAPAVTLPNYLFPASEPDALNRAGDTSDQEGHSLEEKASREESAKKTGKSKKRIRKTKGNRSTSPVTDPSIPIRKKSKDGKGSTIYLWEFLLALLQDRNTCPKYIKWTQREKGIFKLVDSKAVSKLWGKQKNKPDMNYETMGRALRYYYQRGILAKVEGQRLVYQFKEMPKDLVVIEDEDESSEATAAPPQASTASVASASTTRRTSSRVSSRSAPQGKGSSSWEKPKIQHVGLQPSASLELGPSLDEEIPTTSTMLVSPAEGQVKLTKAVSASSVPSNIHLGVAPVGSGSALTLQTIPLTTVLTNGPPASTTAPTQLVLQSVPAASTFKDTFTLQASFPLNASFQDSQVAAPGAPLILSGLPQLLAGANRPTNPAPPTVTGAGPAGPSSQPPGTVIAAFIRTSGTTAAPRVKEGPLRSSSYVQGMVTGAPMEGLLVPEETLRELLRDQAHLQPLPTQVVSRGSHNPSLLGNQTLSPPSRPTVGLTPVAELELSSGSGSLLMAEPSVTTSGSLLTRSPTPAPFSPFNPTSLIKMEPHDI
# In short: as §1
# [6] = target: T3, ELK4 (Homo sapiens, UniProt P28324-2 1-405); conditions: protein: recombinant; tags: N-terminal GST; dsDNA, one strand shown
# T3 sequence: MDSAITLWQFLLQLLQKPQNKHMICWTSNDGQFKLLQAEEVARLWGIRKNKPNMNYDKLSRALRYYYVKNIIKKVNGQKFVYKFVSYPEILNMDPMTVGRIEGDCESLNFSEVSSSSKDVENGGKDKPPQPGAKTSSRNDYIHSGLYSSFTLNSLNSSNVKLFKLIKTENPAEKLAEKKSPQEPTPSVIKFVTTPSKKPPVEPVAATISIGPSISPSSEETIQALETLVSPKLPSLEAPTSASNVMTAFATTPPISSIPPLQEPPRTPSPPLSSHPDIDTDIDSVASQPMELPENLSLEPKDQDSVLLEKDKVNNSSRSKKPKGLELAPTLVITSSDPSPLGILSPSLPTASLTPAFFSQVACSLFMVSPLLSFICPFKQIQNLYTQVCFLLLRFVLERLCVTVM
# In short: as §1
# [7] = target: T4, ETV2 (Homo sapiens, UniProt O00321 1-342); conditions: protein: recombinant; tags: N-terminal GST; dsDNA, one strand shown
# T4 sequence: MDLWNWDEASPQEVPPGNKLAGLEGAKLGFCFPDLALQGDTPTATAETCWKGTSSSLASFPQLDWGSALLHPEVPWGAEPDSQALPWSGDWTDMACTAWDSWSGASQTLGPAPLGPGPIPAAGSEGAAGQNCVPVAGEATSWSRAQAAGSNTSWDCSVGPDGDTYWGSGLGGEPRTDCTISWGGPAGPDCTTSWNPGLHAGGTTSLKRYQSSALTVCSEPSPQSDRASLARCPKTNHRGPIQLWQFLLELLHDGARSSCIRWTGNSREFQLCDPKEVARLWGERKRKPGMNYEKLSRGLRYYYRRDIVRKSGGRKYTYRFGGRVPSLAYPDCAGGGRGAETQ
# In short: as §1
# [8] = target: T5, ELF3 (Homo sapiens, UniProt P78545 1-371); conditions: protein: recombinant; tags: N-terminal GST; dsDNA, one strand shown
# T5 sequence: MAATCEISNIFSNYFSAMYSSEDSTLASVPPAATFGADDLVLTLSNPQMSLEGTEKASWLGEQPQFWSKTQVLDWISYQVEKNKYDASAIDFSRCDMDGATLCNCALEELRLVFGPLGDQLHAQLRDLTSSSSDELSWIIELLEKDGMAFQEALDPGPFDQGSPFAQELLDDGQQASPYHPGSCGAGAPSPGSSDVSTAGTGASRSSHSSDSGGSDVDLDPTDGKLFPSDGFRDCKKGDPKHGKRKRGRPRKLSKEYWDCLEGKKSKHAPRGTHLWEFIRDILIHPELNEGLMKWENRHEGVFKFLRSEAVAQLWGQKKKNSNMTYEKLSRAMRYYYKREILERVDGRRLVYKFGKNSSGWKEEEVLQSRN
# In short: as §1
# [9] = target: CRX (Homo sapiens, UniProt O43186 1-299); conditions: protein: recombinant; tags: N-terminal GST; dsDNA, one strand shown
# Sequence of CRX (O43186 whole entry): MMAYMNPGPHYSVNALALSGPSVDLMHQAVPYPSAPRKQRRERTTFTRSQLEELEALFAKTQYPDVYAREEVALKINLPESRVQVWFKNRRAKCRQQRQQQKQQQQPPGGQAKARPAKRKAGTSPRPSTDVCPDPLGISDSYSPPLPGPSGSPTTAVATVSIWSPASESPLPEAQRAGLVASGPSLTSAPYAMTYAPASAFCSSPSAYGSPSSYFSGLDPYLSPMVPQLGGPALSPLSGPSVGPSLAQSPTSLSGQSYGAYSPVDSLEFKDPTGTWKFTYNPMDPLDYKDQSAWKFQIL
# In short: as §1
# [10] = target: ETV1 (Homo sapiens, UniProt P50549 1-477); conditions: protein: recombinant; tags: N-terminal GST; dsDNA, one strand shown
# Sequence of ETV1 (P50549 whole entry): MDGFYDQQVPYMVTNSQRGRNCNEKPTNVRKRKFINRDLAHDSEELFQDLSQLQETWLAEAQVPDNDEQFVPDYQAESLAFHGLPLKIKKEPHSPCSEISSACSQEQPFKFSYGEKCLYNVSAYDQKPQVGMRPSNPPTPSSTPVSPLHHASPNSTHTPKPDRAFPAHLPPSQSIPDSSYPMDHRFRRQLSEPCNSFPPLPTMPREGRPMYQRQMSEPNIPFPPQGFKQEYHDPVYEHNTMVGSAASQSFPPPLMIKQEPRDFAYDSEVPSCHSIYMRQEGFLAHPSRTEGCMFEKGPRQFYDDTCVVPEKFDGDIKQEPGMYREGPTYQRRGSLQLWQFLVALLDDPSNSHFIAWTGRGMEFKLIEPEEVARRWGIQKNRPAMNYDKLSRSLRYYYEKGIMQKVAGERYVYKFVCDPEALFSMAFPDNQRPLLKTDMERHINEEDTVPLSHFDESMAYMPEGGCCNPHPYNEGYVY
# In short: as §1
# [11] = target: T6, ERF (Homo sapiens, UniProt P50548 1-548); conditions: protein: recombinant; tags: N-terminal GST; dsDNA, one strand shown
# T6 sequence: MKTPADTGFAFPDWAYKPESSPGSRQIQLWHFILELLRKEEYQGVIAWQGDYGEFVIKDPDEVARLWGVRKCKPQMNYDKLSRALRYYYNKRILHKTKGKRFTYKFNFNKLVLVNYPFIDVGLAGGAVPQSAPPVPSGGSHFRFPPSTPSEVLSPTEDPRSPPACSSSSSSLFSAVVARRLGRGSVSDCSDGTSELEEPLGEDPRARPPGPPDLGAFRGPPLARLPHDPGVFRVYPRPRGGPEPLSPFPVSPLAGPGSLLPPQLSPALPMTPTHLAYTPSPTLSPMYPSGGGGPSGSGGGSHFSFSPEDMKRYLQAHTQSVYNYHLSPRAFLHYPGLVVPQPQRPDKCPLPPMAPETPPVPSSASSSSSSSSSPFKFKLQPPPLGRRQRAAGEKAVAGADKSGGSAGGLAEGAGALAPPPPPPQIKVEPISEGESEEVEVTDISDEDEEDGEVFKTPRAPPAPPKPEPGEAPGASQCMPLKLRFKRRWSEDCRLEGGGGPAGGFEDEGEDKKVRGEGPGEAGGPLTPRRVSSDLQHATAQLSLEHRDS
# In short: as §1
# [12] = target: T7, ETV3L (Homo sapiens, UniProt Q6ZN32 1-361); conditions: protein: recombinant; tags: N-terminal GST; dsDNA, one strand shown
# T7 sequence: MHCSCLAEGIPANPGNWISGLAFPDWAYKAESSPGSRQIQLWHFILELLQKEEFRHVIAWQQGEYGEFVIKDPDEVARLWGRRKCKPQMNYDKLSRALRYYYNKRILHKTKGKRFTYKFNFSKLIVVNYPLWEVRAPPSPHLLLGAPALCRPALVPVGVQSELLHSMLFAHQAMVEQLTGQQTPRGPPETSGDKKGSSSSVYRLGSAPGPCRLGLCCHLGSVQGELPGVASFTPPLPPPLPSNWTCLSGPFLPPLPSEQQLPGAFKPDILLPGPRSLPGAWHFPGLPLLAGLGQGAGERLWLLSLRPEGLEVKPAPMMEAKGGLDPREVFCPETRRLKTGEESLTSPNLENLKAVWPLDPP
# In short: as §1
# [13] = target: T8, ETS2 (Homo sapiens, UniProt P15036 1-469); conditions: protein: recombinant; tags: N-terminal GST; dsDNA, one strand shown
# T8 sequence: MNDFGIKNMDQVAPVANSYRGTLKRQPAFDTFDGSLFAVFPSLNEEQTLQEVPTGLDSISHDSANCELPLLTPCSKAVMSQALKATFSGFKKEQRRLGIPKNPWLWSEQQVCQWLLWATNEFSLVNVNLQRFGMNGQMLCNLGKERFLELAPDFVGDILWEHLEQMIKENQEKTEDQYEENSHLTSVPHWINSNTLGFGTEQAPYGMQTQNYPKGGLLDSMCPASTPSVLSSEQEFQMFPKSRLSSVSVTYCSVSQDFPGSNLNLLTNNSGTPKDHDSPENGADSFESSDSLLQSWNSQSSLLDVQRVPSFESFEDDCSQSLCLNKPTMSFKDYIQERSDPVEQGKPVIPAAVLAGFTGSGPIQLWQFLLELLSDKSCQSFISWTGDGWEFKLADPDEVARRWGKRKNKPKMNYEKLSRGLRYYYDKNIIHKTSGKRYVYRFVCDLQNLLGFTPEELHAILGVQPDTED
# In short: as §1
# [14] = target: T9, SPDEF (Homo sapiens, UniProt O95238 1-335); conditions: protein: recombinant; tags: N-terminal GST; dsDNA, one strand shown
# T9 sequence: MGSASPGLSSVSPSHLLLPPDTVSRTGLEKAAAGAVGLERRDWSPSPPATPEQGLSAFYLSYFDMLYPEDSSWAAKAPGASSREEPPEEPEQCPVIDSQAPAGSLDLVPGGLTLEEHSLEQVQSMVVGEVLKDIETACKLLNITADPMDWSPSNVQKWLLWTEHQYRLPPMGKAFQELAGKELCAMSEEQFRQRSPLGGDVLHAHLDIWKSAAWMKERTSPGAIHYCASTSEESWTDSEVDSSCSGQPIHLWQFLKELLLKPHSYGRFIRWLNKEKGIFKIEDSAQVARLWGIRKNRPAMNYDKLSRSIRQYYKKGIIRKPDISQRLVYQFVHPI
# In short: as §1
# [15] = target: T10, ETV7 (Homo sapiens, UniProt Q9Y603 1-341); conditions: protein: recombinant; tags: N-terminal GST; dsDNA, one strand shown
# T10 sequence: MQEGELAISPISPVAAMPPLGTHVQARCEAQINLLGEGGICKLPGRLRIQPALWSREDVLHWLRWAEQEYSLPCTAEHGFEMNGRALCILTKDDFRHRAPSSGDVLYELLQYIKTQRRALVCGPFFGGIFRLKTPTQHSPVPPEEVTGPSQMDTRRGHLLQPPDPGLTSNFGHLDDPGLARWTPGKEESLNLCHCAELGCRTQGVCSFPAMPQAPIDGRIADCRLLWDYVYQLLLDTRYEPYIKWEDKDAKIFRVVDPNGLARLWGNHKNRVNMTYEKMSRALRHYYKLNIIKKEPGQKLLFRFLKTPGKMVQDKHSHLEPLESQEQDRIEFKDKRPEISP
# In short: as §1
# [16] = target: T11, ELF5 (Homo sapiens, UniProt Q9UKW6-2 1-255); conditions: protein: recombinant; tags: N-terminal GST; dsDNA, one strand shown
# T11 sequence: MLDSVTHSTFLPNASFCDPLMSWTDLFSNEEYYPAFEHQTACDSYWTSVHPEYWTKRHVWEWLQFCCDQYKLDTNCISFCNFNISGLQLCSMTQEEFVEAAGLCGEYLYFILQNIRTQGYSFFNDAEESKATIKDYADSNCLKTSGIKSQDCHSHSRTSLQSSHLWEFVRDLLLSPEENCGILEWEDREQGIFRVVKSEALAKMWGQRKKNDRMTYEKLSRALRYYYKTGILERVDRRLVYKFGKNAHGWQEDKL
# In short: as §1
# [17] = target: T12, ETV3 (Homo sapiens, UniProt P41162-2 1-143); conditions: protein: recombinant; tags: N-terminal GST; dsDNA, one strand shown
# T12 sequence: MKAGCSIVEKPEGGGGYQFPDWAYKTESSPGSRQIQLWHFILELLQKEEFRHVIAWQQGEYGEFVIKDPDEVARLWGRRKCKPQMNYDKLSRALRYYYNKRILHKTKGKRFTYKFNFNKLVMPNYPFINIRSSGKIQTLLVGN
# In short: as §1
# [18] = target: ETV6 (Homo sapiens, UniProt P41212 1-452); conditions: protein: recombinant; tags: N-terminal GST; dsDNA, one strand shown
# Sequence of ETV6 (P41212 whole entry): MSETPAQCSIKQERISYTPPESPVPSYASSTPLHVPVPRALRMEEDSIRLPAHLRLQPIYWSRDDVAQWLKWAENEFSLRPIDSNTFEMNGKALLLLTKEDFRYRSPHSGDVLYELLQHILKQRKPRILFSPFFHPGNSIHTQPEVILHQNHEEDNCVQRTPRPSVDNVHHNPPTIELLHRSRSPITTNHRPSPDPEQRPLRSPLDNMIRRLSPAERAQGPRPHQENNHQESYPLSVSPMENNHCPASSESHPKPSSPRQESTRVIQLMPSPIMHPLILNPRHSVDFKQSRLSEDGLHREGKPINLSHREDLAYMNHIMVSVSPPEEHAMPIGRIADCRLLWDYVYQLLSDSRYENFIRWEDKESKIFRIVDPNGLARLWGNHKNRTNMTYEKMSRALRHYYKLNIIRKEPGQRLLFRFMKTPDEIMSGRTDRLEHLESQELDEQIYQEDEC
# In short: as §1
sequence,measurement,setting,value
ATATAT,binding signal,[1],"1.41 fold enrichment (6-mer frequency, TF over GST control)"
same,binding signal,[2],"1.42 fold enrichment (6-mer frequency, TF over GST control)"
same,binding signal,[3],"1.31 fold enrichment (6-mer frequency, TF over GST control)"
same,binding signal,[4],"1.51 fold enrichment (6-mer frequency, TF over GST control)"
same,binding signal,[5],"1.38 fold enrichment (6-mer frequency, TF over GST control)"
same,binding signal,[6],"1.55 fold enrichment (6-mer frequency, TF over GST control)"
same,binding signal,[7],"1.31 fold enrichment (6-mer frequency, TF over GST control)"
same,binding signal,[8],"1.64 fold enrichment (6-mer frequency, TF over GST control)"
same,binding signal,[9],"1.46 fold enrichment (6-mer frequency, TF over GST control)"
same,binding signal,[10],"1.33 fold enrichment (6-mer frequency, TF over GST control)"
same,binding signal,[11],"1.51 fold enrichment (6-mer frequency, TF over GST control)"
same,binding signal,[12],"1.41 fold enrichment (6-mer frequency, TF over GST control)"
same,binding signal,[13],"1.39 fold enrichment (6-mer frequency, TF over GST control)"
same,binding signal,[14],"1.43 fold enrichment (6-mer frequency, TF over GST control)"
same,binding signal,[15],"1.29 fold enrichment (6-mer frequency, TF over GST control)"
same,binding signal,[16],"1.42 fold enrichment (6-mer frequency, TF over GST control)"
same,binding signal,[17],"1.41 fold enrichment (6-mer frequency, TF over GST control)"
same,binding signal,[18],"1.44 fold enrichment (6-mer frequency, TF over GST control)"
